The supplement of paper PMC10037445
The full ranking holds about 2,900 compounds; the median of “NF-kB SEAP reporter activity, fold change vs agonist alone” is about 0.99, and the highest 2% start at about 2.6. This excerpt belongs to a sample that is enriched for the highest values.

How the values were obtained:
[1] = test system: RAW-Dual; assay: NF-kB SEAP reporter activity, fold change vs agonist alone; higher = enhanced NF-kB activity
Procedure, shortened: (§1)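 Library stock was pin-tooled at 50 nL into 384-well plates of RAW-Dual macrophages (50,000 cells/well, DMEM), followed 1 h later by a PRR agonist, and the cells were kept at 37 °C, 5% CO2. Supernatant collected after 20 hours was read for IRF by QuantiLuc luminescence and for NF-κB by QuantiBlue absorbance at 620 nm. Reporter activity is fold change over agonist-alone wells, and a well counted as cytotoxic when its IncuCyte confluency was below 70% of agonist controls in both mask sets.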

[2] = test system: RAW-Dual; assay: NF-kB SEAP reporter activity, fold change vs agonist alone; cytotoxicity flag (confluency mask): not cytotoxic; higher = enhanced NF-kB activity
Procedure, shortened: as §1

[3] = test system: RAW-Dual; assay: NF-kB SEAP reporter activity, fold change vs agonist alone; cytotoxicity flag (confluency mask): cytotoxic (confluency <70% of control); higher = enhanced NF-kB activity
Procedure, shortened: as §1

[4] = library stock concentration (final ~1000-fold dilution): 10 mM, cytotoxicity flag (confluency mask): not cytotoxic, agonist: Imiquimod (TLR7) […]
[5] = library stock concentration (final ~1000-fold dilution): 10 mM, cytotoxicity flag (confluency mask): not cytotoxic, agonist: MPLA (TLR4) […]
[6] = agonist: ODN 1826 (TLR9) 0.5 ug/mL
[7] = agonist: Pam2CSK4 (TLR2/6) 0.1 ug/mL
[8] = agonist: Pam3CSK4 (TLR2/1) 0.1 ug/mL
[9] = library stock concentration (final ~1000-fold dilution): 10 mM, cytotoxicity flag (confluency mask): cytotoxic (confluency <70% of control), agonist: Imiquimod (TLR7) […]
[10] = library stock concentration (final ~1000-fold dilution): 10 mM, cytotoxicity flag (confluency mask): cytotoxic (confluency <70% of control), agonist: MPLA (TLR4) […]
[11] = library stock concentration (final ~1000-fold dilution): 10 mM water, cytotoxicity flag (confluency mask): not cytotoxic, agonist: Imiquimod (TLR7) […]
[12] = library stock concentration (final ~1000-fold dilution): 10 mM water, cytotoxicity flag (confluency mask): not cytotoxic, agonist: MPLA (TLR4) […]

O=C(Oc1coc(CSc2ncccn2)cc1=O)c1ccc([N+](=O)[O-])cc1
NF-kB SEAP reporter activity [1, 4]: 0.717
NF-kB SEAP reporter activity [1, 5]: 1.01

O=C(Oc1cc(S(=O)(=O)c2ccccc2)ccc1[N+](=O)[O-])c1ccc(Cl)cc1 (library stock concentration (final ~1000-fold dilution): 10 mM)
NF-kB SEAP reporter activity ([2]; agonist: LPS (TLR4) 0.1 ug/mL): 5.2
NF-kB SEAP reporter activity [2, 6]: 2.09
NF-kB SEAP reporter activity [2, 7]: 1.03
NF-kB SEAP reporter activity [2, 8]: 1.81

COCCOc1cc(F)c2c(Nc3ccc(NC(=O)Cn4cc(C(C)C)nn4)cc3)ncnc2c1 (library stock concentration (final ~1000-fold dilution): 10 mM)
NF-kB SEAP reporter activity ([2]; agonist: LPS (TLR4) 0.1 ug/mL): 1.36
NF-kB SEAP reporter activity [2, 6]: 0.989
NF-kB SEAP reporter activity [2, 7]: 1.16
NF-kB SEAP reporter activity [2, 8]: 1.24

COCCOc1cc(F)c2c(Nc3ccc(NC(=O)Cn4cc(C(C)C)nn4)cc3)ncnc2c1
NF-kB SEAP reporter activity [1, 4]: 1.14
NF-kB SEAP reporter activity [1, 5]: 1.01

CC(C)c1cnn2c(NCc3ccccc3)cc(NCCCCCCN)nc12.Cl (library stock concentration (final ~1000-fold dilution): 10 mM)
NF-kB SEAP reporter activity ([3]; agonist: LPS (TLR4) 0.1 ug/mL): 0.271
NF-kB SEAP reporter activity [3, 6]: 0.234
NF-kB SEAP reporter activity [3, 7]: 1.08
NF-kB SEAP reporter activity [3, 8]: 1.5

CC(C)c1cnn2c(NCc3ccccc3)cc(NCCCCCCN)nc12.Cl
NF-kB SEAP reporter activity [1, 9]: 2.18
NF-kB SEAP reporter activity [1, 10]: 0.882

COc1cc2c(cc1NS(=O)(=O)c1ccc(Br)cc1C)n(C)c(=O)n2C (library stock concentration (final ~1000-fold dilution): 10 mM)
NF-kB SEAP reporter activity ([2]; agonist: LPS (TLR4) 0.1 ug/mL): 1.73
NF-kB SEAP reporter activity [2, 6]: 1.23
NF-kB SEAP reporter activity [2, 7]: 0.828
NF-kB SEAP reporter activity [2, 8]: 1.08

COc1ccccc1S(=O)(=O)Nc1ccc2c(c1)CN(C)C(=O)N2
NF-kB SEAP reporter activity [1, 4]: 2.14
NF-kB SEAP reporter activity [1, 5]: 2.51

COc1ccccc1S(=O)(=O)Nc1ccc2c(c1)CN(C)C(=O)N2 (library stock concentration (final ~1000-fold dilution): 10 mM)
NF-kB SEAP reporter activity ([2]; agonist: LPS (TLR4) 0.1 ug/mL): 3.81
NF-kB SEAP reporter activity [2, 6]: 2.25
NF-kB SEAP reporter activity [2, 7]: 0.457
NF-kB SEAP reporter activity [2, 8]: 1.4

COc1ccccc1N1CCN(CCCNc2cc(=O)n(C)c(=O)n2C)CC1.Cl (library stock concentration (final ~1000-fold dilution): 10 mM)
NF-kB SEAP reporter activity ([2]; agonist: LPS (TLR4) 0.1 ug/mL): 1.02
NF-kB SEAP reporter activity [2, 6]: 0.978
NF-kB SEAP reporter activity [2, 7]: 1.06
NF-kB SEAP reporter activity [2, 8]: 1.17

COc1ccccc1N1CCN(CCCNc2cc(=O)n(C)c(=O)n2C)CC1.Cl
NF-kB SEAP reporter activity [1, 4]: 1.18
NF-kB SEAP reporter activity [1, 5]: 0.935

COc1cc2c(cc1NS(=O)(=O)c1ccc(Br)cc1C)n(C)c(=O)n2C
NF-kB SEAP reporter activity [1, 4]: 0.973
NF-kB SEAP reporter activity [1, 5]: 1.39

CN1C(=N)NC(C)(c2cc(NC(=O)c3ccc(F)cn3)ccc2F)CS1(=O)=O (stereo not drawn) (library stock concentration (final ~1000-fold dilution): 10 mM)
NF-kB SEAP reporter activity ([2]; agonist: LPS (TLR4) 0.1 ug/mL): 0.906
NF-kB SEAP reporter activity [2, 6]: 0.673
NF-kB SEAP reporter activity [2, 7]: 0.747
NF-kB SEAP reporter activity [2, 8]: 0.657

CN1C(=N)NC(C)(c2cc(NC(=O)c3ccc(F)cn3)ccc2F)CS1(=O)=O (stereo not drawn)
NF-kB SEAP reporter activity [1, 4]: 0.847
NF-kB SEAP reporter activity [1, 5]: 0.931

COc1ccc(-n2c(SCCCN3C(=O)c4cccc5cccc(c45)C3=O)nnc2-c2ccncc2)cc1
NF-kB SEAP reporter activity [1, 4]: 1.08
NF-kB SEAP reporter activity [1, 5]: 1.32

O=C(O)CN1C(=O)c2cccc3cccc(c23)C1=O
NF-kB SEAP reporter activity [1, 4]: 0.931
NF-kB SEAP reporter activity [1, 5]: 1.03

COc1ccc(-n2c(SCCCN3C(=O)c4cccc5cccc(c45)C3=O)nnc2-c2ccncc2)cc1 (library stock concentration (final ~1000-fold dilution): 10 mM)
NF-kB SEAP reporter activity ([2]; agonist: LPS (TLR4) 0.1 ug/mL): 2.06
NF-kB SEAP reporter activity [2, 6]: 1.17
NF-kB SEAP reporter activity [2, 7]: 1.3
NF-kB SEAP reporter activity [2, 8]: 2.18

O=C(O)CN1C(=O)c2cccc3cccc(c23)C1=O (library stock concentration (final ~1000-fold dilution): 10 mM)
NF-kB SEAP reporter activity ([2]; agonist: LPS (TLR4) 0.1 ug/mL): 0.89
NF-kB SEAP reporter activity [2, 6]: 0.942
NF-kB SEAP reporter activity [2, 7]: 1.03
NF-kB SEAP reporter activity [2, 8]: 1.06

O=C(CCCCCN1C(=O)c2cccc3cccc(c23)C1=O)NO
NF-kB SEAP reporter activity [1, 9]: 1.51
NF-kB SEAP reporter activity [1, 10]: 2.33

O=C(CCCCCN1C(=O)c2cccc3cccc(c23)C1=O)NO (library stock concentration (final ~1000-fold dilution): 10 mM)
NF-kB SEAP reporter activity ([3]; agonist: LPS (TLR4) 0.1 ug/mL): 3.67
NF-kB SEAP reporter activity [3, 6]: 2.57
NF-kB SEAP reporter activity [3, 7]: 1.28
NF-kB SEAP reporter activity [3, 8]: 2.06

CCC(C)CC(C)CCCCCCCCC(=O)NC1CC(O)C(NCCN)NC(=O)C2C(O)CCN2C(=O)C(C(O)CCN)NC(=O)C(C(O)C(O)c2ccc(O)cc2)NC(=O)C2CC(O)CN2C(=O)C(C(C)O)NC1=O (stereo not drawn) (library stock concentration (final ~1000-fold dilution): 10 mM water)
NF-kB SEAP reporter activity ([2]; agonist: LPS (TLR4) 0.1 ug/mL): 1.29
NF-kB SEAP reporter activity [2, 6]: 1.08
NF-kB SEAP reporter activity [2, 7]: 1.09
NF-kB SEAP reporter activity [2, 8]: 0.968

CCC(C)CC(C)CCCCCCCCC(=O)NC1CC(O)C(NCCN)NC(=O)C2C(O)CCN2C(=O)C(C(O)CCN)NC(=O)C(C(O)C(O)c2ccc(O)cc2)NC(=O)C2CC(O)CN2C(=O)C(C(C)O)NC1=O (stereo not drawn)
NF-kB SEAP reporter activity [1, 11]: 0.901
NF-kB SEAP reporter activity [1, 12]: 0.866

CCCCCOc1ccc(-c2ccc(-c3ccc(C(=O)NC4CC(O)C(O)NC(=O)C5C(O)C(C)CN5C(=O)C(C(C)O)NC(=O)C(C(O)C(O)c5ccc(O)cc5)NC(=O)C5CC(O)CN5C(=O)C(C(C)O)NC4=O)cc3)cc2)cc1 (stereo not drawn) (library stock concentration (final ~1000-fold dilution): 10 mM)
NF-kB SEAP reporter activity ([3]; agonist: LPS (TLR4) 0.1 ug/mL): 3.72
NF-kB SEAP reporter activity [3, 6]: 0.545
NF-kB SEAP reporter activity [3, 7]: 1.28
NF-kB SEAP reporter activity [3, 8]: 1.42

CCCCCOc1ccc(-c2cc(-c3ccc(C(=O)NC4CC(O)C(O)NC(=O)C5C(O)C(C)CN5C(=O)C(C(O)CC(N)=O)NC(=O)C(C(O)C(O)c5ccc(O)c(OS(=O)(=O)O)c5)NC(=O)C5CC(O)CN5C(=O)C(C(C)O)NC4=O)cc3)no2)cc1 (stereo not drawn)
NF-kB SEAP reporter activity [1, 11]: 0.949
NF-kB SEAP reporter activity [1, 12]: 1.14

CCCCCOc1ccc(-c2cc(-c3ccc(C(=O)NC4CC(O)C(O)NC(=O)C5C(O)C(C)CN5C(=O)C(C(O)CC(N)=O)NC(=O)C(C(O)C(O)c5ccc(O)c(OS(=O)(=O)O)c5)NC(=O)C5CC(O)CN5C(=O)C(C(C)O)NC4=O)cc3)no2)cc1 (stereo not drawn) (library stock concentration (final ~1000-fold dilution): 10 mM water)
NF-kB SEAP reporter activity ([2]; agonist: LPS (TLR4) 0.1 ug/mL): 1.2
NF-kB SEAP reporter activity [2, 6]: 1.05
NF-kB SEAP reporter activity [2, 7]: 0.968
NF-kB SEAP reporter activity [2, 8]: 1.09

CCCCCOc1ccc(-c2ccc(-c3ccc(C(=O)NC4CC(O)C(O)NC(=O)C5C(O)C(C)CN5C(=O)C(C(C)O)NC(=O)C(C(O)C(O)c5ccc(O)cc5)NC(=O)C5CC(O)CN5C(=O)C(C(C)O)NC4=O)cc3)cc2)cc1 (stereo not drawn)
NF-kB SEAP reporter activity [1, 9]: 1.67
NF-kB SEAP reporter activity [1, 10]: 2.43
